# RORg inh = blocks mouse ROR gamma transcriptional activity; Drosophila S2 Gal4-RORgamma UAS-luciferase reporter, 20 h; Potency, µM (highest dose often 53.6 µM), for inactives: top-dose activity change, negative = inhibition, actives largely listed as inhibitors; actives 5.4% (n = 310,000); AID 2551; further: potency means the concentration at half of the fitted maximal effect; nearly all actives have a fitted effect of over 60% in size
# Target sequence (P51450 whole entry, looked up, the tested form may be a part): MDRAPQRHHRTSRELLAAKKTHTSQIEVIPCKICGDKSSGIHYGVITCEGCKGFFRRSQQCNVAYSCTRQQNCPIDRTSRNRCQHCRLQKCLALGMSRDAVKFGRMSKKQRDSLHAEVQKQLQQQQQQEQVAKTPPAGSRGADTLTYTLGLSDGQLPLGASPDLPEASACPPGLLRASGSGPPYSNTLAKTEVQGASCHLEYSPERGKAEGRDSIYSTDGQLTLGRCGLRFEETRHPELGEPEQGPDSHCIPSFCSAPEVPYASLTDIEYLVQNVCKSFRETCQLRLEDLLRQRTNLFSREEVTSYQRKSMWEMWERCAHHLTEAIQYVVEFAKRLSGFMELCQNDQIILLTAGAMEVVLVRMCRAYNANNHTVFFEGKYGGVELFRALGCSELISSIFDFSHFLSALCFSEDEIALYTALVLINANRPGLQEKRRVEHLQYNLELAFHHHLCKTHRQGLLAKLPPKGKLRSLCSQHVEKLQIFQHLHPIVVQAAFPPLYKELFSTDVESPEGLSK
#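 Compounds are pin-transferred onto Drosophila Schneider cells expressing a copper-inducible Gal4–ROR gamma transactivation domain fusion. After 1 hr, copper sulfate is added to 700 uM final; luciferase is read 20 hr later.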
# DT40 TDP1 CPT = growth inhibition of DT40 Tdp1-/-;hTDP1 cells with camptothecin (screen for TDP1 inhibitors) | chicken DT40 Tdp1-/-;hTDP1 cells + 20 nM CPT, ATP luminescence, 48 h | Potency, µM (series often up to 46.2 µM), for the others: top-dose activity change, negative = growth inhibition, usual class: inhibitors | actives 12% (n = 420,000); further: potency means the concentration at half of the fitted maximal effect; nearly all actives have a fitted effect of over 55% in size
#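 Chicken DT40 Tdp1-/- cells complemented with human TDP1, 400 cells/well, exposed to compounds plus 20 nM camptothecin for at least 48 h at 37 C; viability read as ATP content by CellTiter-Glo luminescence.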
# LDHA block = blocks human lactate dehydrogenase A | activity change, % (values are at about 110 or 230 µM) | AID 1347041 | P00338 | actives 0.15% (n = 480,000) | purified LDHA, NADH/diaphorase-resazurin fluorescence; stronger effect = lower value; in the data active means activity change below about -30%; inconclusive means mostly about -25% to -30%;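 further: plate controls were DMSO wells for no effect and wells without enzyme for full effect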
#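 Enzyme activity of human lactate dehydrogenase 5 (2 nM; 0.06 mM NADH, 0.2 mM pyruvate, 5 min, RT) is measured via a resazurin/diaphorase fluorescence readout of residual NADH.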
# IL1B secr inh = inflammasome signaling inhibition, IL-1 beta readout; THP-1 LPS/ATP IL-1B secretion, AlphaLISA, 16 h; stronger effect = lower value; activity change, % at 57.5 µM; actives 4.7% (n = 360,000); AID 743279; in the data active means activity change below about -50%; inconclusive means mostly about -30% to -49%
#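 THP-1 cells pretreated 1 hr with compounds (up to 57.5 uM final), then stimulated with LPS (250 ng/mL final) plus ATP (1.25 mM final); secreted IL-1B measured by AlphaLISA after 16 hr, decreased signal indicating inhibition.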
# DT40 TDP1 no CPT = qHTS for Inhibitors of human tyrosyl-DNA phosphodiesterase 1 (TDP1): qHTS in cells in absence of CPT | DT40 Tdp1-/- hTDP1 cells, no CPT, ATP luminescence, 48 h | actives 15% (n = 420,000) | Potency, µM (top dose mostly 46.2 µM), for the others: at the highest dose activity change, negative = growth inhibition, most hits filed as inhibitors | AID 686978, 2013; further: potency means the concentration at half of the fitted maximal effect; nearly all actives have a fitted effect of over 55% in size
#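 Camptothecin absent (DMSO only). Human TDP1-complemented DT40 knockout cells, 400 cells/well, 37 °C for minimum 48 hr; ATP measured via CellTiter-Glo, 30 min dark incubation, luminescence.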
# Gal4-VP16 FLuc = Gal4-VP16 reporter inhibition counter-screen; actives 3.5% (n = 310,000); Potency, µM (highest dose often 53.6 µM), for the others: at the top dose activity, negative = inhibition, hits mostly inhibitors; AID 2546; Drosophila S2 Gal4-VP16 UAS-luciferase, luminescence, 20 h;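 further: Gal4-VP16 expression switched on by copper sulfate through the metallothionein promoter; potency means the concentration at half of the fitted maximal effect; nearly all actives have a fitted effect of over 50% in size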
# An asterisk follows results filed as active; ? = inconclusive; / = not tested or not shown; ! = not active in a repeat; [ ] = remark or other dose. Rows were chosen to be rich in hits. Some 18% of all compounds tested hit in one or more screens of this group. Unless noted, the call rests on the fitted dose curve; in most records, active means well fitted curve in the direction sought with a large enough effect; inconclusive means small, poorly fitted or top-dose-only effect, or another doubt; inactive means no such curve, though single readings can be large; an effect the other way counts as inactive or inconclusive. Unless noted, on the % scale 0 is the no-effect control and ±100 the full control effect.
SMILES,RORg inh,DT40 TDP1 CPT,LDHA block,IL1B secr inh,DT40 TDP1 no CPT,Gal4-VP16 FLuc
COc1ccc(N(CC(=O)Nc2cc(Cl)ccc2OC)C2=NC3CS(=O)(=O)CC3S2)cc1 (stereo unspecified),7.9%,-13.9%,-4.6,-22.7,-4.1%,-0.9%
CC(=O)Nc1sc2c(c1C#N)CCCC2,11.7%,6.4%,-8.0,25.4,4.5%,?
COc1ccccc1C(C[N+](=O)[O-])c1c[nH]c2ccccc12 (stereo unspecified),-16.1%,?,-10.2,-88.9*,?,-9.2%
O=C(c1ccc(-c2ccccc2)cc1)N1CCC2CC1c1cc(-c3ccc4c(c3)OCO4)ccc12 (stereo unspecified),/,?,-14.1,-25.5,?,/
CCOC(=O)c1cc(-c2ccccc2)n(CCCC(=O)Nc2cccc(Cl)c2C)c1C,/,?,-0.2,/,?,/
CC(=O)c1ccc(NC(=O)CN(Cc2ccc3c(c2)OCO3)C2CCCC2)cc1,/,/,11.4,/,/,/
CCc1cnc2c(c1SCC(=O)Nc1ccc(Cl)cc1)c(=O)n(C)c(=O)n2C,/,-13.1%,-6.4,/,-4.8%,/
COc1cccc(CNc2nc3cc(-c4ccccc4)sc3c(=O)n2C)c1OC,/,16.4µM*,-0.4,-3.8,29.1µM*,/
O=C1C=CC[C@H](/C=C/C[C@@H](O)C[C@H](O)CCc2ccccc2)O1,/,?,-11.4,-96.5*,?,/
CCC(=O)N1CCc2cc(Br)cc(S(=O)(=O)N(C)c3ccc(OC)cc3OC)c21,?,18.4µM*,2.8,5.8,18.4µM*,-25.0%
Cc1cccc(C(C)C)c1NC(=O)CCc1ncc(-c2ccc(F)cc2F)o1,/,/,3.1,/,/,/
CCN1CCN(C2=C(Cl)C(=O)N(Cc3ccccc3)C2=O)CC1,5.9%,23.1µM*,-2.5,-20.6,?,26.6%
CCO[C@@H]1OC(C(=O)N2CCN(Cc3ccc4c(c3)OCO4)CC2)=C[C@H](c2cn(C(C)=O)c3ccccc23)[C@H]1CCCO,26.2%,?,1.2,?,?,0.0%
CN(Cc1ccccc1)C(=O)COc1ccc2ccccc2c1,/,-26.0%,1.8,0.0,-45.2%,/
Cc1ccc(CNC(=O)CNC(=S)N(Cc2ccccc2)Cc2ccccc2F)cc1,-30.9%,-19.9%,-4.8,-68.9*,?,-7.4%
Cc1ccc(S(=O)(=O)N(CC(=O)Nc2ccc(C(C)C)cc2)Cc2ccccc2)cc1,/,?,-11.7,/,?,/
Cc1cc(C)c(S(=O)(=O)/N=C2/C=C(SCC(=O)O)C(=O)c3ccccc32)cc1C,-17.9%,1.84µM*,52.6,?,1.84µM*,?
COc1cccc(OC)c1OCCOc1ccccc1OC(C)C,-19.3%,?,2.8,16.0,?,-7.5%
CCC1CCCCN1Cc1nc2c(c(=O)n(C)c(=O)n2C)n1CCC(C)C (stereo unspecified),?,16.4µM*,-6.5,20.4,14.6µM*,-1.0%
COc1cccc2cc(-c3nc(-c4ccccc4)cs3)c(=O)oc12,/,/,32.0,/,/,/
O=C1c2ccccc2-c2onc3c(N4CCN(CCO)CC4)cc(N4CCN(C(=O)c5ccco5)CC4)c1c23,?,?,30.6,?,14.6µM*,?
CC(C)(C)c1cc(NC(=O)Nc2ccc(F)cc2)no1,/,/,-17.8,/,/,/
COc1ccc(OCC(=O)Nc2ccccc2-c2ccccc2)cc1,-16.9%,?,-0.7,21.2,?,-13.2%
Cc1cccc(NC(=O)CSc2nc(C)c(C)o2)c1C,/,/,-0.7,/,/,/
Cc1ccc(NC(=O)CN(Cc2ccco2)Cc2ccccc2O)cc1C,?,?,-1.7,-61.8*,?,10.0%
SMILES,RORg inh,DT40 TDP1 CPT,LDHA block,IL1B secr inh,DT40 TDP1 no CPT,Gal4-VP16 FLuc
CC(=O)Nc1ccc(NC(=O)CNS(=O)(=O)c2ccc(C)cc2)cc1,10µM*,-12.1%,-5.9,9.5,1.9%,?
COc1cccc(NS(=O)(=O)c2ccc3[nH]cc(C(=O)N(C)Cc4ccco4)c(=O)c3c2)c1,21.6%,23.1µM*!,-1.5,-3.4,23.1µM*!,0.3%
O=C(NCCO)/C(=C\c1ccc([N+](=O)[O-])o1)NC(=O)c1ccccc1,1.8%,?,5.2,20.4,29.1µM*,7.1%
Cc1ccc(/C=N\NC(=O)c2cc([N+](=O)[O-])cc([N+](=O)[O-])c2)o1,2.51µM*,?,7.8,11.0,?,?
Cc1cccc(NC(=O)C2CCN(S(=O)(=O)c3ccc4c(c3)CCCN4C(=O)C3CCC3)CC2)c1,/,?,-1.4,/,?,/
Cc1nc(COc2ccccc2Cl)sc1-c1ccnc(N)n1,13.3%,?,3.6,-61.6*,?,-2.2%
Cc1cccc(-c2nc(CCNC(=O)c3ccccc3Br)cs2)c1,/,18.4µM*,1.1,/,20.6µM*,/
Cc1ccc2c(CN(C)Cc3cccc(F)c3)cc(=O)oc2c1,2.5%,-0.6%,-0.3,13.6,7.0%,0.5%
O=C(O)CCCCCN1C(=O)/C(=C/c2ccncc2)SC1=S,11.2µM*,23.1µM*,22.2,-97.5*,23.1µM*,10µM*
COc1cc(OC)cc(C(=O)Nc2ccc(-n3cnnn3)c(C)c2)c1,?,-24.0%,-3.7,-67.5*,?,-4.8%
CN(C)Cc1c(O)c(Cl)cc2c3c(c(=O)oc12)CCCC3,-22.1%,?,8.4,21.3,14.6µM*,8.5%
CCC(=O)Nc1cccc(NC(=S)NC(=O)c2ccc(C)cc2)c1,-11.1%,?,-7.3,-0.1,?,7.0%
CCC(=O)N(Cc1cc(=O)[nH]c2ccccc12)c1ccccc1,13.0%,-17.0%,-5.2,11.2,-15.3%,-14.0%
CN(CC(=O)Nc1ccc(F)cc1)C(=O)COc1ccccc1Cc1ccccc1,/,?,-3.9,-69.4*,?,/
Cc1ccc(CNC(=O)Cc2nc(-c3cccs3)oc2C)cc1,/,/,7.3,/,/,/
CCC(C)Sc1cccc(-c2nc3ccc(C)cn3c2NCc2ccccc2)c1 (stereo unspecified),/,16.4µM*,5.9,-104.0*!,20.6µM*,/
CCOC(=O)c1cc(-c2ccccc2)n(CCCC(=O)Nc2cc(C)ccc2OC)c1C,/,18.4µM*,3.5,/,23.1µM*,/
N#C/C(=C\C1CC=CCC1)C(=O)NCc1ccccc1 (stereo unspecified),/,/,4.2,/,/,/
O=c1[nH]c(=O)n(Cc2ccco2)c2c1C(C(F)(F)F)(C(F)(F)F)N=C(C1CCCCC1)N2,9.6%,?,-3.7,6.3,-18.1%,0.3%[0.365 µM]
Cc1cccc(-n2ncc3c(NC4CCCCCCCCCCC4)ncnc32)c1,/,/,3.8,/,/,/

# Screens from PubChem BioAssay.
